Experimental data taken from PubChem BioAssay (NCATS).
Records with an inconclusive call do not appear. Active and inactive are the calls of the source. Unless noted, calls follow the shape of the dose curve; as a rule, active = well fitted curve in either direction with a large enough effect (not every such curve was filed as active); inconclusive = small, poorly fitted or top-dose-only effect, or another doubt; inactive = flat fitted curve, though single readings scatter.

Tests used:
[1] = target: Lysosomal acid glucosylceramidase (Homo sapiens) (UniProt P04062); assay: Glucocerebrosidase-p2 (AID 348; in the data active = potency below about 10 µM; also: potency is read from the fitted curve at half-maximal effect); details: purified GBA, blue fluorogenic substrate, 40 min
Method in brief: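 Normal human glucocerebrosidase (0.2 nM) with blue fluorogenic substrate (80 uM final) in citrate/phosphate pH 5.9 with 10mM sodium taurocholate, 0.01% tween-20; 40 min RT, NaOH/glycine stop; fluorescence Ex 365/Em 440; AC50 from a titration from 0.6 nM upwards.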

[2] = AP1 Signaling Pathway (AID 357); details: ME-180 AP-1-bla reporter, EGF-induced, beta-lactamase ratio, 5 h; at 7.69 µM (top of the series) unless noted;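 also: ME-180 reporter cells stimulated with EGF at its EC50 level; % is scaled to controls: 0 for no effect and ±100 for the full control effect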
Method in brief: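 Read-out was the 460nm/530nm emission ratio (excitation 405nm) after CCF4 loading for 2.5 hours at room temperature. Cells carried an AP-1-driven beta-lactamase reporter, were stimulated with EC50 EGF plus compound for 5 hours, and AC50 values came from titrations.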

[3] = target: Cytochrome P450 1A2 (Homo sapiens) (UniProt P05177); assay: p450-cyp1a2 (AID 410; calls by dose curve; also: potency is read from the fitted curve at half-maximal effect); details: recombinant CYP1A2, luciferin-ME demethylation, luminescence; series mostly up to 57 µM
Method in brief: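 Read-out is luminescence from luciferin produced by CYP1A2 demethylation of Luciferin-ME (100uM, at Km). Detection reagent stopped the 60 min NADPH-dependent reaction; signals were normalized to 57 uM furafylline.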

[4] = NFAT Signaling Pathway (AID 444); details: Jurkat NFAT-bla M1, carbachol, beta-lactamase ratio, 5 h; at 7.69 µM (top of the series) unless noted;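 also: carbachol stimulus at about its EC50 of 1 µM final; % is scaled to controls: 0 for no effect and ±100 for the full control effect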
Method in brief: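 Read-out: CCF4 FRET ratio (460 nm/530 nm) after 1 h RT dye loading, used for %activity and AC50 from titration series. Cells: Jurkat NFAT-β-lactamase/M1 line, treated with compound plus 1 uM carbachol for 5 h, 37 °C.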

[5] = Stat Signaling Pathway (AID 446); details: ME-180 (cervical carcinoma) SIE beta-lactamase reporter, IL-6 stimulated, 5 h; at 7.69 µM (top of the series) unless noted;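 also: ME-180 cervical cancer cells given 40 pM IL-6 alongside compound; SIE-controlled beta-lactamase reporter measured as 460/530 nm FRET emission ratio; % is scaled to controls: 0 for no effect and ±100 for the full control effect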
Method in brief: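 Compound effects on IL-6-induced STAT reporter activity were measured in ME-180 cells. After overnight culture, cells were co-treated with 40 pM IL-6 for 5 hrs before beta-lactamase substrate loading at room temperature.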

[6] = target: Glucocorticoid receptor (Homo sapiens) (UniProt P04150); assay: GR-GFP Redistribution (AID 450;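 active = compounds whose dose series gives a full or clear partial fitted curve of increased nuclear translocation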; also: potency is read from the fitted curve at half-maximal effect); details: U2OS GR-GFP nuclear translocation, laser cytometry, 2 h
[7] = target: Glucocorticoid receptor (Homo sapiens) (UniProt P04150); assay: GR-EFC Redistribution (AID 451; calls by dose curve; also: potency is read from the fitted curve at half-maximal effect); details: CHO-K1 GR-EFC translocation, beta-gal luminescence, 2 h
Method in brief: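 Translocation of GR-ED fusion to nuclear EA restores b-gal, read by luminescence after 1 h room-temperature detection. Engineered CHO-K1 biosensor cells, 1,000/well, exposed 2 h at 37 C to titrations up to 46 uM final.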

[8] = target: Mitogen-activated protein kinase 10 (Mus musculus) (UniProt Q61831); assay: JNK3 AlphaScreen Assay (AID 530); details: JNK3 lysate, c-Jun phosphorylation; series mostly up to 57.1 µM;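 also: kinase came from lysate of stimulated human HepG2 cells; signal reports phosphorylation of biotinylated GST-cJun 1-79 at Ser73 with 10 µM ATP; % is scaled to controls: 0 for no effect and ±100 for the full control effect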
Method in brief: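 Kinase buffer: 20 mM Tris-HCl pH 7.6, 10 mM MgCl2, 1 mM DTT, 0.1 mM Na3VO4, 0.01% Tween-20; ATP 10 uM. Substrate biotin-GST-cJun(1-79), enzyme from activated HepG2 lysates. Detection by Ser73 phospho-antibody AlphaScreen.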

[9] = target: 3',5'-cyclic-AMP phosphodiesterase 4B (Homo sapiens) (UniProt Q07343); assay: qHTS Assay for Inhibitors of PDE-IV (AID 607; active = well fitted activation curve with a large enough effect in the main read-out, with a control signal flat, not every such curve was filed as active; also: % of control where 0% means no effect); details: HEK293 ACTOne CNG channel cells, membrane potential fluorescence; series mostly up to 22.9 µM
Method in brief: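 ACTOne HEK293 cells carry a modified cAMP-gated CNG channel and express endogenous PDE4; plated 1000 cells/well, compounds up to 22.9 uM final. Membrane-potential dye fluorescence (ex 535/em 590) was read; parental cells received 10 uM forskolin + 100 uM RO 20-1724.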

[10] = target: Cytochrome P450 3A4 (Homo sapiens) (UniProt P08684); assay: qHTS Assay for Inhibitors and Substrates of Cytochrome P450 3A4 (AID 884; active = well fitted curve in the direction sought with a large enough effect; an effect the other way counts as inactive or inconclusive; also: nearly all actives have a fitted effect of over 50% in size; also: potency is read from the fitted curve at half-maximal effect); details: recombinant CYP3A4, Luciferin-PPXE luminescence; series mostly up to 57.1 µM
Method in brief: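 Luminescent readout of luciferin produced by CYP3A4 (20 nM) dealkylation of Luciferin-PPXE, 25 uM (its KM). NADPH-driven reaction ran 60 min at RT after 10 min compound preincubation; data scaled to 57 uM ketoconazole as 100% inhibition.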

[11] = Confirmation and Secondary Assay for Modulators of Hemoglobin Beta Chain Splicing at IVS2 654 locus (AID 910; active = well fitted curve in the direction sought with a large enough effect; an effect the other way counts as inactive or inconclusive;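 also: HeLa cells stably carrying EGFP split by mutant beta-globin IVS2-654 intron; per-well total GFP intensity by laser scanning cytometry after 2-day treatment; % of control where 0% means no effect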); details: HeLa EGFP-654 splicing reporter, GFP fluorescence, 48 h; series mostly up to 38.3 µM
Method in brief: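 Readout: per-well total peak green fluorescence (488 nm ex, 500–520 nm em) from objects 5–250 µm, reflecting correct splicing of an EGFP-654 reporter. Compounds were applied for 2 days at 37 °C to overnight-plated HeLa EGFP-654 cells; controls were DMSO and 500 nM IVS2-654 PNA.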

[12] = Confirmation and Secondary Assay for Modulators of Hemoglobin Beta Chain Splicing at IVS2 705 locus (AID 930; active = well fitted curve in the direction sought with a large enough effect; an effect the other way counts as inactive or inconclusive;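 also: HeLa cells stably expressing the EGFP-705 splicing reporter; GFP fluorescence per well restored by corrected splicing of the IVS2-705 intron in EGFP; % of control where 0% means no effect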); details: HeLa EGFP-705 splicing reporter, GFP fluorescence, 48 h; series mostly up to 38.3 µM
Method in brief: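 Stable HeLa line with EGFP disrupted by mutant beta-globin intron 2 (705). Overnight attachment, then 2 days of compound at 37C, 5% CO2. Signal: peak GFP intensity summed over objects 5-250 µm.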

[13] = qHTS Assay for Lipid Storage Modulators (AID 1519; calls by dose curve); details: Drosophila S3 cells, BODIPY lipid droplet/cell ratio, laser cytometry, cells loaded with oleic acid; for activity change, negative = inhibition: at 57.5 µM (top of the series)
Method in brief: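 Cells seeded at 5,000 per well were treated with compounds over a concentration series and loaded with oleic acid (400 uM, as added). Lipid droplet fluorescence (488 nm excitation, 500-530 nm channel) was read by laser-scanning cytometry and normalized to 20 uM Triacsin C.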

[14] = target: Ubiquitin carboxyl-terminal hydrolase 1 (Homo sapiens) (UniProt O94782); assay: Inhibitors of USP1/UAF1: Pilot qHTS (AID 504865; active = well fitted curve in the direction sought with a large enough effect; an effect the other way counts as inactive or inconclusive;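 also: rhodamine fluorescence freed from ubiquitin-rhodamine substrate followed over time; top concentration of the series differs between compounds; % is scaled to controls: 0 for no effect and ±100 for the full control effect; nearly all actives have a fitted effect of over 35% in size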); details: purified USP1/UAF1, Ub-rhodamine cleavage fluorescence; series mostly up to 54.9 µM
Method in brief: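 Enzyme-free wells gave the negative control, while test wells held 1nM USP1/UAF1 preincubated with compound for 15 min at room temperature. Ub-Rho at 150nM final started the reaction, and fluorescence at 480/540 nm was recorded kinetically.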

[15] = Primary qHTS for small molecule stabilizers of the endoplasmic reticulum resident proteome: Secreted ER Calcium Modulated Protein (SERCaMP) assay (AID 1508630; active = well fitted curve in the direction sought with a large enough effect; an effect the other way counts as inactive or inconclusive; also: % is scaled to controls: 0 for no effect and ±100 for the full control effect); details: SH-SY5Y GLuc-SERCaMP (Gaussia luciferase released on ER calcium loss) secretion, thapsigargin, luminescence; series mostly up to 38.4 µM
Method in brief: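 The SH-SY5Y reporter protocol was run at 3 concentrations up to 38.3 uM (primary) or 11 concentrations (follow-up): 16 h compound, 100 nM thapsigargin for 4 h, then extracellular luciferase luminescence.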

[16] = target: Cytochrome P450 3A4 (Homo sapiens) (UniProt P08684); assay: qHTS Assay for Activators of Cytochrome P450 3A4 (AID 885; active = well fitted curve in the direction sought with a large enough effect; an effect the other way counts as inactive or inconclusive; also: nearly all actives have a fitted effect of over 65% in size); details: recombinant CYP3A4, Luciferin-PPXE luminescence, 60 min; series mostly up to 57.1 µM
Method in brief: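 CYP3A4 activity: Luciferin-PPXE O-dealkylation, 25uM substrate, 200mM KPO4, RT throughout. Read-out is luciferase luminescence; higher values reflect activation.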

[17] = target: Cytochrome P450 2C19 (Homo sapiens) (UniProt P33261); assay: qHTS Assay for Inhibitors and Substrates of Cytochrome P450 2C19 (AID 899; active = well fitted curve in the direction sought with a large enough effect; an effect the other way counts as inactive or inconclusive; also: potency is read from the fitted curve at half-maximal effect; nearly all actives have a fitted effect of over 60% in size); details: recombinant CYP2C19, luciferin-H EGE luminescence; series mostly up to 57.1 µM
Method in brief: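 5nM enzyme + 10uM Luciferin-H EGE (=KM), 50mM KPO4; cpd pin-transferred, 10 min 37C; NADPH regen, 60 min 37C; stopped w/ luciferin detection reagent, 20 min; luminescence. Normalized to 57uM ketoconazole (AC100).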

[18] = measured here: cell count channel max response
[19] = measured here: lipid channel max response

Chain of Cytochrome P450 3A4 (Homo sapiens) (P08684 whole entry, looked up): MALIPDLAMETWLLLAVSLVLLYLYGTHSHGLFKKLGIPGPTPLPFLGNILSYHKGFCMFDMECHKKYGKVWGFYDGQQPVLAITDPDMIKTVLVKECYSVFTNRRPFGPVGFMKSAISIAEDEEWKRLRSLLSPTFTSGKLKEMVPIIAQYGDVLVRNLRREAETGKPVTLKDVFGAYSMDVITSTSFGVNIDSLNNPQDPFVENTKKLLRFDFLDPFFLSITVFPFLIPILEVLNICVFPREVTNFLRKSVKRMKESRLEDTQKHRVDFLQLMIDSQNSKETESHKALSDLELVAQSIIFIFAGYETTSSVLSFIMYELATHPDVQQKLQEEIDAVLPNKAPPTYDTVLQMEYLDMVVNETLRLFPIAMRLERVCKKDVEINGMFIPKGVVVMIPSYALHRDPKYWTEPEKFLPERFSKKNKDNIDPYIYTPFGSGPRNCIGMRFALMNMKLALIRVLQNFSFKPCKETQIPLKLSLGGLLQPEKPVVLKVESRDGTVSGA
Chain of Lysosomal acid glucosylceramidase (Homo sapiens) (P04062 whole entry, looked up): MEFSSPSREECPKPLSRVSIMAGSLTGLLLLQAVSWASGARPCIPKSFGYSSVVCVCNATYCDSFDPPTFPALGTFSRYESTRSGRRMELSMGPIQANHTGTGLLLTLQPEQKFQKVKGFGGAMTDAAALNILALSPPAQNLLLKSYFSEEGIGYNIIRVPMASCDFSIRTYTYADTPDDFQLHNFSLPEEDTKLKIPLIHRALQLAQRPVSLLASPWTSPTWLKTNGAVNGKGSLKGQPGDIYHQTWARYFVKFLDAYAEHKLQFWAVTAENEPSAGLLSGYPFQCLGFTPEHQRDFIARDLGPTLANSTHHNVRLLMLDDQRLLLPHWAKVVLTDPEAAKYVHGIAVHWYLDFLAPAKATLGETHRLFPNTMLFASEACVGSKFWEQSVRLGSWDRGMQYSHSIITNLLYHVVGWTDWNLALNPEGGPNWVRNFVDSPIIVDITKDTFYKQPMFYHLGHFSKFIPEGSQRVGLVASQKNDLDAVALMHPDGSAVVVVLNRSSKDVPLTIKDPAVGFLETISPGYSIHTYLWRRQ
Chain of 3',5'-cyclic-AMP phosphodiesterase 4B (Homo sapiens) (Q07343 whole entry, looked up): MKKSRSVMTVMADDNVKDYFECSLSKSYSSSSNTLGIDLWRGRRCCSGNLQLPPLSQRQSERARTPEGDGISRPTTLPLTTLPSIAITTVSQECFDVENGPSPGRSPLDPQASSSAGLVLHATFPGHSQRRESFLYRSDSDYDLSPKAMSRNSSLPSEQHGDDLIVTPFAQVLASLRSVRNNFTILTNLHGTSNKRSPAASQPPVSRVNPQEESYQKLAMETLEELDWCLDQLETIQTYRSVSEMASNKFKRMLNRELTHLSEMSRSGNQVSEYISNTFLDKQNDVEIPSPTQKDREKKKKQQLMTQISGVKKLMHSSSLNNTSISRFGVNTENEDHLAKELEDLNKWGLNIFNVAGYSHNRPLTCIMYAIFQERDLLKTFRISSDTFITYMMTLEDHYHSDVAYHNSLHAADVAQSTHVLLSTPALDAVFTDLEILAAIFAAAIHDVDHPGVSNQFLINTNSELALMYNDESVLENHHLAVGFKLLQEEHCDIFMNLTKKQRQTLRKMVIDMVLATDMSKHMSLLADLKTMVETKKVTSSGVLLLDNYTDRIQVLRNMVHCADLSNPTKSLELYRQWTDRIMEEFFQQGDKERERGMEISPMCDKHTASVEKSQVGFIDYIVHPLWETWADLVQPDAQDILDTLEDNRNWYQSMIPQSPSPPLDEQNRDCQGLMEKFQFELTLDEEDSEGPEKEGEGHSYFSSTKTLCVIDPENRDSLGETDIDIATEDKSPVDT
Chain of Glucocorticoid receptor (Homo sapiens) (P04150 whole entry, looked up, the tested form may be a part): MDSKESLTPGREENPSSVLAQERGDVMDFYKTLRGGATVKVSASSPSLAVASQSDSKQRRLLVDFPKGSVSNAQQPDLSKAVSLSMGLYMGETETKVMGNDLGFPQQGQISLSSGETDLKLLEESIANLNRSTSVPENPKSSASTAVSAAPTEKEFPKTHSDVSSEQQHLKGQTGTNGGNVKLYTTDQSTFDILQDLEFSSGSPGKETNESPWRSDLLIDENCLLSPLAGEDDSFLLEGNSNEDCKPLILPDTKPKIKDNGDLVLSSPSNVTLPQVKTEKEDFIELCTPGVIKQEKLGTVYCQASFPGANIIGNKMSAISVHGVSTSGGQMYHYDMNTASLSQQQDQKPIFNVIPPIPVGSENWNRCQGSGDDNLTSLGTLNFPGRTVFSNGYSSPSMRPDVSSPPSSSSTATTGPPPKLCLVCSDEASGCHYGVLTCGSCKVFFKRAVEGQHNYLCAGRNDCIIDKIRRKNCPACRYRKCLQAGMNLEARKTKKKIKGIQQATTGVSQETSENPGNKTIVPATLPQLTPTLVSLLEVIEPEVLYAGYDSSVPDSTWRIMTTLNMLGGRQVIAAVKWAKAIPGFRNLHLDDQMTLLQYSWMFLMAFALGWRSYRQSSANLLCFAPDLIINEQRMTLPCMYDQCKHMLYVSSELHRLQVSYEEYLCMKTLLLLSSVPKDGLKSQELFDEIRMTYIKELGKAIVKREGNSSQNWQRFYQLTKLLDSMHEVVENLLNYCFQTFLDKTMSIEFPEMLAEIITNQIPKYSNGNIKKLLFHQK
Chain of Cytochrome P450 1A2 (Homo sapiens) (P05177 whole entry, looked up): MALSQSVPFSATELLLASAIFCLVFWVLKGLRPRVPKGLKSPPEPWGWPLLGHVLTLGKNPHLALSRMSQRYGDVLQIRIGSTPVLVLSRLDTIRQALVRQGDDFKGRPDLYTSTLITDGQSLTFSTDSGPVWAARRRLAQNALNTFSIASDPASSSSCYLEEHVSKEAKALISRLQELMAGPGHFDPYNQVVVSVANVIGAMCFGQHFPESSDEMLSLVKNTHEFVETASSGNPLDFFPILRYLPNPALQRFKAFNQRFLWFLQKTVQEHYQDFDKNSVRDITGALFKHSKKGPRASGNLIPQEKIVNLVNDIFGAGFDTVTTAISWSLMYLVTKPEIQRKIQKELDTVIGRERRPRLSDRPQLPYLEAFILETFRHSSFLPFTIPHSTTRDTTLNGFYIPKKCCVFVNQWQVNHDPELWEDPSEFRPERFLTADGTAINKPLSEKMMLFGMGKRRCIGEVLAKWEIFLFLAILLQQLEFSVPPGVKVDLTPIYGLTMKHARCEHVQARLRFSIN
Chain of Ubiquitin carboxyl-terminal hydrolase 1 (Homo sapiens) (O94782 whole entry, looked up): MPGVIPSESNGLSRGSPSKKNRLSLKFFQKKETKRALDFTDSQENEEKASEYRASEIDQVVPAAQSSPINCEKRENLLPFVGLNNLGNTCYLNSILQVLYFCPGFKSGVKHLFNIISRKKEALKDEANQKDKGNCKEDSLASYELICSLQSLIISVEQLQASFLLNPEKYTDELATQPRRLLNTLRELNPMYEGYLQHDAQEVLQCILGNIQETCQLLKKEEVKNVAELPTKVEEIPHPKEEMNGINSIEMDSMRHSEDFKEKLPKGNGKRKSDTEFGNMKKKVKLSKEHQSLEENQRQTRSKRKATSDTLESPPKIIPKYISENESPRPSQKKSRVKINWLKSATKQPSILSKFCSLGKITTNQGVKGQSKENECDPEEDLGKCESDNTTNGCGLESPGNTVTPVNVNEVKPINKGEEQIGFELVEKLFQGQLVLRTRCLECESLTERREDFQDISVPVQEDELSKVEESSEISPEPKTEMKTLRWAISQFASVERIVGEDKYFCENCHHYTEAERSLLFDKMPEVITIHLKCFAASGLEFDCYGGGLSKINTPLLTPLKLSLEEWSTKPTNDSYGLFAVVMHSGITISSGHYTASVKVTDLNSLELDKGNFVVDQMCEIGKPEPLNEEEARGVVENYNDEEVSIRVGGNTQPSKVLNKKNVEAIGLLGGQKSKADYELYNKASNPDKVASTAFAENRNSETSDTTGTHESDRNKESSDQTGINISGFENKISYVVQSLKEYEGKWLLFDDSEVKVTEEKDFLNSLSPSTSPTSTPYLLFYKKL
Chain of Cytochrome P450 2C19 (Homo sapiens) (P33261 whole entry, looked up): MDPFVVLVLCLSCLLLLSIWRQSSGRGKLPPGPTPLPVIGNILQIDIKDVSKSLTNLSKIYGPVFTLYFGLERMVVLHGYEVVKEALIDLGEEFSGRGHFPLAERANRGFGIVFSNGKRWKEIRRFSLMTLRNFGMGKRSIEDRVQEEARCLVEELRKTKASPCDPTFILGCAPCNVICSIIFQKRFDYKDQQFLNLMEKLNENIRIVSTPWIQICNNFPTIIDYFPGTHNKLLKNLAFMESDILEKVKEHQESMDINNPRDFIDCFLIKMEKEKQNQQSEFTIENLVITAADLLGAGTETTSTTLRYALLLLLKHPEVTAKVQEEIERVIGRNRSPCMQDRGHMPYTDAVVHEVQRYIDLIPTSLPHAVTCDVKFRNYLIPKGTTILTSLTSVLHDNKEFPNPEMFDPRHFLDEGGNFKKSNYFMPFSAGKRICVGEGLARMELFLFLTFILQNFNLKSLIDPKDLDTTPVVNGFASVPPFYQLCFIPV

Structure (SMILES)	Potency [1]	activity change, negative = inhibition [2]	Potency [3]	activity change, negative = inhibition [4]	activity, negative = inhibition [5]	Potency [6]	Potency [7]	outcome [8]	Potency [9]	Potency [10]	outcome [11]	outcome [12]	activity change, negative = inhibition [13]	max response [13, 18] [%]	max response [13, 19] [%]	Potency [14]	Potency [15]	Potency [16]	Potency [17]
COc1ccccc1-c1cncnc1-n1ccnc1	> 11.4 µM (inactive)	-7.86% (inactive)	12.6 µM (active)	1.61% (inactive)	10.2% (inactive)	> 46 µM (inactive)	> 46 µM (inactive)	inactive	inactive	inactive	inactive	inactive	7.28% (inactive)	19.4	28.5	inactive	inactive		
Cc1ccccc1-c1cncnc1Nc1ccc(F)cc1	> 11.4 µM (inactive)	15.1% (inactive)	10 µM (active)	3.46% (inactive)	32.1% (inactive)	> 46 µM (inactive)	> 46 µM (inactive)	inactive		0.199 µM (active)	inactive	inactive	6.79% (inactive)	-4.87	2.59	inactive	inactive	inactive	5.01 µM (active)
COc1ccc(CNc2cc(-c3ccoc3)ncn2)c(OC)c1	> 11.4 µM (inactive)	-15.9% (inactive)	15.8 µM (active)	0.143% (inactive)	19.9% (inactive)	> 46 µM (inactive)	> 46 µM (inactive)	inactive	inactive				8.38% (inactive)	31.5	38.7	inactive	inactive	inactive	
Cc1noc(C)c1-c1cc(NCc2ccccc2)ncn1	> 11.4 µM (inactive)	-3.94% (inactive)	5.01 µM (active)	-10.6% (inactive)	-12.8% (inactive)	> 46 µM (inactive)	> 46 µM (inactive)	inactive	inactive		inactive	inactive	9.87% (inactive)	11.1	18	inactive	inactive		
COCCn1c(=O)c(C)nc2cnc(N3CCNCC3)nc21	> 11.4 µM (inactive)	-21.3% (inactive)	10 µM (active)	-18.9% (inactive)	-2.95% (inactive)	> 9.22 µM (inactive)	> 46 µM (inactive)	inactive	inactive				1.17% (inactive)	4.65	6.84		inactive		
CNc1ccnc(-c2ccccc2C(F)(F)F)n1	> 11.4 µM (inactive)	1.92% (inactive)	12.6 µM (active)	5.43% (inactive)	-22.6% (inactive)	> 46 µM (inactive)	> 46 µM (inactive)	inactive	inactive		inactive	inactive	4.06% (inactive)	2.06	6.45		inactive	inactive	
